Laboratory results from PubChem BioAssay AID1159580 (chemical genetic matrix, 2015).
The whole screen tested about 5,500 compounds, of which about 2,000 (36%) were called active. Not shown: some 18% with an inconclusive outcome. This is one part of the list. A number with no mark means an inactive call. Rule as the data show it: active = normalized growth mostly below about 0.91 (no sharp cut-off); inconclusive = no clear call, values can overlap the other calls; inactive = mostly above about 0.92.

Test: chemical genetic growth profiling, strain panel (AID 1159580);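 also: tested at 20 µM; growth read once vehicle control cultures reached saturation at 30 °C; 1 = growth at the plate median or of vehicle wells; lower values mean less growth of the strain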
Conditions: S. cerevisiae deletion strains, growth OD

## O=C(Oc1cccc2[nH]ccc12)c1ccc(C(F)(F)F)cc1
Locus YAR019C, strain CDC15, hits give low values
  normalized growth: 0.968
Locus YBL105C, strain PKC1, hits give low values
  normalized growth: 0.97
Locus YBR135W, strain CKS1, hits give low values
  normalized growth: 0.974
Locus YBR136W, strain MEC1, hits give low values
  normalized growth: 0.968
Locus YBR160W, strain CDC28, hits give low values
  normalized growth: 0.974
Locus YDL017W, strain CDC7, hits give low values
  normalized growth: 0.965
Locus YDL028C, strain MPS1, hits give low values
  normalized growth: 0.974
Locus YDL101C, strain DUN1, hits give low values
  normalized growth: 0.984
Locus YDL108W, strain KIN28, hits give low values
  normalized growth: 0.971
Locus YDL132W, strain cdc53, hits give low values
  normalized growth: 0.973
Locus YDL214C, strain PRR2, hits give low values
  normalized growth: 0.82
Locus YDR052C, strain DBF4, hits give low values
  normalized growth: 0.972
Locus YDR054C, strain cdc34, hits give low values
  normalized growth: 0.961
Locus YDR226W, strain ADK1, hits give low values
  normalized growth: 0.956
Locus YDR477W, strain SNF1, hits give low values
  normalized growth: 0.814
Locus YER123W, strain YCK3, hits give low values
  normalized growth: 0.702
Locus YER133W, strain GLC7, hits give low values
  normalized growth: 0.775
Locus YFL009W, strain cdc4, hits give low values
  normalized growth: 0.966
Locus YFL029C, strain CAK1, hits give low values
  normalized growth: 0.968
Locus YFR003C, strain YPI1, hits give low values
  normalized growth: 0.966
Locus YFR019W, strain FAB1, hits give low values
  normalized growth: 0.855
Locus YFR028C, strain CDC14, hits give low values
  normalized growth: 0.955
Locus YGR040W, strain KSS1, hits give low values
  normalized growth: 0.805
Locus YGR052W, strain FMP48, hits give low values
  normalized growth: 0.763
Locus YGR092W, strain DBF2, hits give low values
  normalized growth: 0.634
Locus YHR030C, strain SLT2, hits give low values
  normalized growth: 0.454 (active)
Locus YHR079C, strain IRE1, hits give low values
  normalized growth: 0.607
Locus YHR082C, strain KSP1, hits give low values
  normalized growth: 0.857
Locus YHR205W, strain SCH9, hits give low values
  normalized growth: 0.862
Locus YIL147C, strain SLN1, hits give low values
  normalized growth: 0.962
Locus YJL095W, strain BCK1, hits give low values
  normalized growth: 0.645
Locus YJL128C, strain PBS2, hits give low values
  normalized growth: 0.933
Locus YJL157C, strain FAR1, hits give low values
  normalized growth: 0.807
Locus YJR016C, strain ILV3, hits give low values
  normalized growth: 0.966
Locus YJR066W, strain TOR1 (second series), hits give low values
  normalized growth: 0.699
Locus YJR066W, strain TOR1, hits give low values
  normalized growth: 0.679
Locus YKL048C, strain ELM1, hits give low values
  normalized growth: 0.786 (active)
Locus YKL067W, strain YNK1, hits give low values
  normalized growth: 0.827
Locus YKL101W, strain HSL1, hits give low values
  normalized growth: 0.788
Locus YKL193C, strain SDS22, hits give low values
  normalized growth: 0.964
Locus YKL203C, strain TOR2, hits give low values
  normalized growth: 0.831
Locus YLR113W, strain HOG1, hits give low values
  normalized growth: 0.754 (active)
Locus YLR133W, strain CKI1, hits give low values
  normalized growth: 0.822
Locus YLR403W, strain SFP1, hits give low values
  normalized growth: 0.831
Locus YML070W, strain DAK1, hits give low values
  normalized growth: 0.791
Locus YMR001C, strain CDC5, hits give low values
  normalized growth: 0.964
Locus YMR205C, strain PFK2 (second series), hits give low values
  normalized growth: 0.862
Locus YMR277W, strain FCP1, hits give low values
  normalized growth: 0.96
Locus YNL006W, strain LST8, hits give low values
  normalized growth: 0.969
Locus YNL020C, strain ARK1, hits give low values
  normalized growth: 0.763
Locus YNL161W, strain CBK1, hits give low values
  normalized growth: 0.987
Locus YNL183C, strain NPR1, hits give low values
  normalized growth: 0.769
Locus YNL207W, strain RIO2, hits give low values
  normalized growth: 0.97
Locus YNL222W, strain SSU72, hits give low values
  normalized growth: 0.976
Locus YNL307C, strain MCK1 (second series), hits give low values
  normalized growth: 0.859
Locus YOL078W, strain AVO1, hits give low values
  normalized growth: 0.978
Locus YOL136C, strain PFK27, hits give low values
  normalized growth: 0.815
Locus YOR061W, strain CKA2, hits give low values
  normalized growth: 0.603 (active)
Locus YOR119C, strain RIO1, hits give low values
  normalized growth: 0.887
Locus YOR231W, strain MKK1, hits give low values
  normalized growth: 0.755
Locus YOR329C, strain SCD5, hits give low values
  normalized growth: 0.97
Locus YPL031C, strain PHO85, hits give low values
  normalized growth: 0.809
Locus YPL153C, strain RAD53, hits give low values
  normalized growth: 0.757
Locus YPL204W, strain HRR25, hits give low values
  normalized growth: 0.778
Locus YPL209C, strain IPL1, hits give low values
  normalized growth: 0.965
Locus YPL256C, strain CLN2, hits give low values
  normalized growth: 0.75 (active)
Locus YPR025C, strain CCL1, hits give low values
  normalized growth: 0.975
Locus YPR106W, strain ISR1, hits give low values
  normalized growth: 0.972
Locus YPR111W, strain DBF20, hits give low values
  normalized growth: 0.937
Strain NNK1, hits give low values
  normalized growth: 0.961
Strain TSCII, hits give low values
  normalized growth: 0.967

## CC(C)NC[C@H](O)COc1cccc2[nH]ccc12
Locus YAL013W, strain DEP1, hits give low values
  normalized growth: 0.999
Locus YAL040C, strain CLN3, hits give low values
  normalized growth: 0.984
Locus YCL061C, strain MRC1 (second series), hits give low values
  normalized growth: 1.01
Locus YDR363W, strain ESC2, hits give low values
  normalized growth: 0.994
Locus YER002W, strain NOP16, hits give low values
  normalized growth: 0.969
Locus YNL153C, strain GIM3, hits give low values
  normalized growth: 1.01
Locus YNL175C, strain NOP13, hits give low values
  normalized growth: 1.01
Locus YNL197C, strain WHI3, hits give low values
  normalized growth: 1.01
Locus YNL224C, strain SQS1, hits give low values
  normalized growth: 1.01
Locus YNL322C, strain KRE1, hits give low values
  normalized growth: 0.999
Locus YOR083W, strain WHI5 (second series), hits give low values
  normalized growth: 1.05
Locus YPL241C, strain CIN2, hits give low values
  normalized growth: 1
